Measured values: PubChem BioAssay
Activity calls are given as the source filed them. Unless noted, the rule behind the calls is not given here.

What was measured:
[1] = system: Wnt5a (protein binding on small-molecule microarray); assay: small molecules binding Wnt5a protein – biophysical, small-molecule microarray, 635/667 nm fluorescence, primary screen (AID 1142); conditions: 635 nm fluorescence, higher = more signal;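 note: fluorescence read at 667 nm with signal to noise per printed feature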
[2] = ATP-based viability of Huh7 replicon cells – cell-based, CellTiter-Glo luminescence, basal, 48 h, cytotoxicity control for HCV replication inhibitor project, primary screen (AID 1143); conditions: higher = more signal, called active from +8 up or from −8 down;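 note: Huh7 hepatoma cells carrying a hepatitis C replication reporter with no stimulus; test concentration not given here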
[3] = Pseudomonas biofilm growth suppression – PAO1 strain, BacTiter-Glo luminescence, LB-PBS, primary screen (AID 1144); conditions: P. aeruginosa PAO1 biofilm, 12 h, higher = more signal
[4] = basal CRE-LacZ reporter activity in PC12 – cell-based, unstimulated, primary screen (AID 1145); conditions: no forskolin, luminescence, 4.5 h, higher = more signal, called active from +8 up or from −8 down
[5] = forskolin-driven CRE-LacZ activity in PC12 – cell-based, CRE-LacZ reporter, forskolin-stimulated, primary screen (AID 1146); conditions: luminescence, 4.5 h, higher = more signal, called active from +8 up or from −8 down;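 note: PC12 cells with 6xCRE LacZ reporter stimulated by forskolin 10 µM; beta-galactosidase reporter signal reflecting CREB driven transcription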
[6] = target: Streptavidin (Streptomyces avidinii) (UniProt P22629); assay: compounds binding control protein streptavidin – biophysical, small-molecule microarray, 635/667 nm fluorescence, artefact control for SMM compound annotation, primary screen (AID 1147); conditions: higher = more signal;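 note: signal reflects streptavidin binding to arrayed compounds as a control protein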
[7] = probe aInhba binding on compound microarray – biochemical, small-molecule microarray, 635/667 nm fluorescence, primary screen (AID 1148); conditions: higher = more signal;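 note: score merges 667nm spot fluorescence with signal-to-noise for antibody binding to printed compounds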
Torsin-1A (Homo sapiens) [8] = target: Torsin-1A (Homo sapiens) (UniProt O14656); assay: TOR1A wild-type binding on microarray – cell lysate, small-molecule microarray, lysate, 635/667 nm, primary screen (AID 1149); conditions: COS7 hTOR1A-WT lysate, 635 nm fluorescence, higher = more signal
Torsin-1A (Homo sapiens) [9] = target: Torsin-1A (Homo sapiens) (UniProt O14656); assay: torsin A mutant lysate binding on microarrays – cell lysate, small-molecule microarray, COS7 lysate, 635/667 nm fluorescence, primary screen (AID 1150); conditions: COS7 hTOR1A mutant lysate, 635 nm fluorescence, higher = more signal;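 note: score pools 667 nm emission and signal to noise measuring lysate protein binding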
[10] = system: Sonic hedgehog protein (Shh); assay: Sonic hedgehog microarray binding compounds – biochemical, small-molecule microarray, 635/667 nm fluorescence, primary screen (AID 1151); conditions: 635 nm fluorescence, higher = more signal;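 note: Shh protein binding to compounds spotted on small-molecule microarray slides; score combines spot fluorescence intensity with signal-to-noise across triplicate slides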
[11] = optical density shifts of acrAB sulA E. coli – strain DRC41, OD650, 48 h, E. coli filamentation inducer project, primary screen (AID 1152); conditions: higher = more signal, called active from +8 up or from −8 down;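 note: E. coli MC1000 strain DRC41 lacking acrAB efflux pump and sulA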
[12] = probe aLefty1 binding on compound microarray – biochemical, small-molecule microarray, 635/667 nm fluorescence, primary screen (AID 1153); conditions: higher = more signal;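 note: score merges spot fluorescence with signal-to-noise ratio from the scanned slide images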
[13] = plasmodial surface anion channel blockers, osmotic lysis – cell-based, P. falciparum Indochina, OD700, 1 h, primary screen (AID 1154); conditions: P. falciparum Indochina infected RBC osmotic lysis, higher = more signal, called active from +8 up or from −8 down
[14] = plasmodial surface anion channel blockers, osmotic lysis – cell-based, P. falciparum Indochina, OD700, 2 h, primary screen (AID 1155);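 note: lysis reports solute entry through the parasite surface anion channel PSAC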; conditions: P. falciparum Indochina infected erythrocytes, higher = more signal, called active from +8 up or from −8 down
[15] = changes in parasitized red cell lysis, either direction – P. falciparum Indochina, OD700, 3 h, PSAC antagonist project, primary screen (AID 1156); conditions: P. falciparum-infected erythrocytes, osmotic lysis, higher = more signal, called active from +8 up or from −8 down
[16] = plasmodial surface anion channel blockers, osmotic lysis – cell-based, P. falciparum Indochina, OD700, 18 h, primary screen (AID 1157); conditions: P. falciparum Indochina infected erythrocytes, osmotic lysis OD700, 18 h; higher = more signal, called active from +8 up or from −8 down
[17] = S6 kinase pathway phospho-S6 level changes – cell-based, A549, cytoblot, luminescence, serum-stimulated, primary screen (AID 1158); conditions: 5 h, higher = more signal;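 note: serum-stimulated A549 lung adenocarcinoma cells; signal is phosphorylated S6 detected by cytoblot immunostaining with HRP secondary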
[18] = target: NADPH oxidase 2 (Homo sapiens) (UniProt P04839); assay: compounds shifting NOX2 Amplex Red fluorescence – cell-based, HEK293-NOX2, PMA-stimulated, NOX inhibitor project, primary screen (AID 1159); conditions: 45 min, higher = more signal, called active from +8 up or from −8 down; note: test concentration not given here
[19] = target: NADPH oxidase 4 (Homo sapiens) (UniProt Q9NPH5); assay: compounds shifting NOX4 Amplex Red fluorescence – cell-based, HEK293-NOX4, tetracycline-induced, NOX inhibitor project, primary screen (AID 1160); conditions: HEK293-NOX4, Amplex Red H2O2 fluorescence, 45 min; higher = more signal, called active from +8 up or from −8 down
[20] = target: NADPH oxidase 5 (Homo sapiens) (UniProt Q96PH1); assay: compounds shifting NOX5 Amplex Red fluorescence – cell-based, HEK293-NOX5, NOX inhibitor project, primary screen (AID 1161); conditions: HEK293-NOX5, ionomycin, 45 min, higher = more signal
NADPH oxidase 5 (Homo sapiens), sequence (Q96PH1 whole entry, looked up): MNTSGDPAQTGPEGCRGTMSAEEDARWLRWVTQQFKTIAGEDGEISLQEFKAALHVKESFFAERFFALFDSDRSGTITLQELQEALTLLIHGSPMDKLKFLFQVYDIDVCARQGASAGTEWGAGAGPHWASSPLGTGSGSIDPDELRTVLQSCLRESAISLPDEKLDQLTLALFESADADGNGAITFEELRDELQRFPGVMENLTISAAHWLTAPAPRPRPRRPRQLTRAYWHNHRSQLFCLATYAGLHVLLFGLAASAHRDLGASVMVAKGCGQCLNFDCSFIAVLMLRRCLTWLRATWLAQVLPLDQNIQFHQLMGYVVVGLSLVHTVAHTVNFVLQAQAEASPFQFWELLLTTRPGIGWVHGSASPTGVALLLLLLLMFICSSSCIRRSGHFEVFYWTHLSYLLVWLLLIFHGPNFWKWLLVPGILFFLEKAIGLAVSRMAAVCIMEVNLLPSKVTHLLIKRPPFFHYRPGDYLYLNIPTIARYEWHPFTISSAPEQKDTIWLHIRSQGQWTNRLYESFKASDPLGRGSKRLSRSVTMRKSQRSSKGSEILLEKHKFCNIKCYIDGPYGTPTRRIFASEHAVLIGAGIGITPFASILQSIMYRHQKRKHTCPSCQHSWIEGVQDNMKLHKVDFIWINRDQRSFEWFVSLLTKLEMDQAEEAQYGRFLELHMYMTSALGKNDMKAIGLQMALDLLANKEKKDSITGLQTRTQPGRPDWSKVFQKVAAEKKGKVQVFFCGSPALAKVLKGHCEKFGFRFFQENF

Streptavidin (Streptomyces avidinii), sequence (P22629 whole entry, looked up): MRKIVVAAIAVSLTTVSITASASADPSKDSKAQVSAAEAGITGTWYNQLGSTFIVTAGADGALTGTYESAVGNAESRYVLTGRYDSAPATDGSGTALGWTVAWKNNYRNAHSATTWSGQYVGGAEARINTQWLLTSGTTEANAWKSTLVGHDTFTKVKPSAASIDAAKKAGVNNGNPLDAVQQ
NADPH oxidase 2 (Homo sapiens), sequence (P04839 whole entry, looked up): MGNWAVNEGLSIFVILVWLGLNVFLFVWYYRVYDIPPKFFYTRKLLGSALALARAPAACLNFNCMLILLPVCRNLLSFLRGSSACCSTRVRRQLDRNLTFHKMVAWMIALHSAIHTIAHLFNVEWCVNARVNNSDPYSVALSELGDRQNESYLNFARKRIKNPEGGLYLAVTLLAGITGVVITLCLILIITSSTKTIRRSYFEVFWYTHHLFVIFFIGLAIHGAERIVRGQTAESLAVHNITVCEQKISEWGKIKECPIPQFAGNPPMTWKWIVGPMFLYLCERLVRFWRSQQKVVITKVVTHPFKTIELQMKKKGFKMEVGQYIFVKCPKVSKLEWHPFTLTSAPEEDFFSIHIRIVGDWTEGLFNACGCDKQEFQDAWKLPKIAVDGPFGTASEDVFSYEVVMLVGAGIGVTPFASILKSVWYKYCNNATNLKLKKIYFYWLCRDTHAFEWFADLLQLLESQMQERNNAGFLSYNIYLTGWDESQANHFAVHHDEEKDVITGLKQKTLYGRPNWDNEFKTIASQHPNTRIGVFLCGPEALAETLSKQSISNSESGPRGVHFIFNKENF
NADPH oxidase 4 (Homo sapiens), sequence (Q9NPH5 whole entry, looked up): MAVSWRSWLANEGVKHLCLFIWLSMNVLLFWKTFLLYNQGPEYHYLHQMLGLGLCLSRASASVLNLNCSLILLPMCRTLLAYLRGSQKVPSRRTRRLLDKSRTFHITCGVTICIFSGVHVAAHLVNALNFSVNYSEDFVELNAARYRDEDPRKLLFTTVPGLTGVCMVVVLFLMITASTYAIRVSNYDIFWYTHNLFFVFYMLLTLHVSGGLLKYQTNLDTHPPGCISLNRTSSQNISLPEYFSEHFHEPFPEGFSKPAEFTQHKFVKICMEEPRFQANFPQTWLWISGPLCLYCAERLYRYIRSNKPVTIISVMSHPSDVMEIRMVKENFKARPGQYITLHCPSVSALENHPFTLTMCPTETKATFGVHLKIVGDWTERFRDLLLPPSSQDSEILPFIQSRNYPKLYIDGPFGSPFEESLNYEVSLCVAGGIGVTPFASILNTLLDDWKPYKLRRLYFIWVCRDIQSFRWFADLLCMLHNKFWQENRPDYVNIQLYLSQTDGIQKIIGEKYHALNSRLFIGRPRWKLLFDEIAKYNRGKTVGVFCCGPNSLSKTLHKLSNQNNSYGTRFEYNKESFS
Torsin-1A (Homo sapiens), sequence (O14656 whole entry, looked up): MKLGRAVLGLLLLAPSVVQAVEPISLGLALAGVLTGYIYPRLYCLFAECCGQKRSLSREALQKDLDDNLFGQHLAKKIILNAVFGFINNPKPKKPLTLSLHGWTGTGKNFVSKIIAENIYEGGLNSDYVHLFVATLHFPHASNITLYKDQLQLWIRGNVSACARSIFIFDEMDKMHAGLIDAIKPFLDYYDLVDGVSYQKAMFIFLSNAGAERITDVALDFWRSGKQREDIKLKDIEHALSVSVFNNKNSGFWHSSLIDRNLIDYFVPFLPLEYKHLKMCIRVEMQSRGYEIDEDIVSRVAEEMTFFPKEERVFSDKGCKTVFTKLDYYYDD

Row | SMILES | composite z-score [1] | z-score [2] | z-score [3] | z-score [4] | z-score [5] | composite z-score [6] | composite z-score [7] | composite z-score (Torsin-1A (Homo sapiens) [8]) | composite z-score (Torsin-1A (Homo sapiens) [9]) | composite z-score [10] | z-score [11] | composite z-score [12] | z-score [13] | z-score [14] | z-score [15] | z-score [16] | z-score [17] | z-score [18] | z-score [19] | z-score [20]
1 | COc1ccc([C@H]2C[C@H]3C(Br)=C[C@]2(OC)C(=O)[C@]32CO2)cc1 | -0.225 | 0.147 (inactive) | -0.64 (inactive) | 0.586 (inactive) | 2.58 (inactive) | -0.0817 | -0.128 | 0.806 | -0.278 | -0.038 | -0.882 (inactive) | -0.0536 | 0.262 (inactive) | 0.0516 (inactive) | -0.29 (inactive) | -0.21 (inactive) | -0.242 | 0.0866 (inactive) | 0.295 (inactive) | -0.292
2 | C=C(CCCC)/C(=C/C[C@H](OC(=O)c1ccncc1)c1cccc(OCCO)c1)c1cc(C(=O)OC)ccc1OC | 0.84 | -5.25 (inactive) | -0.536 (inactive) | 6.81 (inactive) | -0.802 (inactive) | 0.396 | -0.0695 | 0.349 | 0.458 | 1.61 | 1.93 (inactive) | 0.0406 | 21.6 (active) | 3.75 (inactive) | 1.61 (inactive) | -0.403 (inactive) | 1.21 | -3.36 (inactive) | -1.72 (inactive) | -2.92
3 | CCCC=C(CCC)[C@@H](NS(=O)(=O)c1ccc(-c2ccccc2)cc1)c1ccc(C(=O)OC)cc1 | -0.228 | -3.56 (inactive) | -0.308 (inactive) | -0.182 (inactive) | -0.289 (inactive) | 0.111 | -0.0791 | -0.269 | -0.383 | -0.948 | -2.25 (inactive) | -0.202 | 0.757 (inactive) | -0.515 (inactive) | 0.248 (inactive) | -1.71 (inactive) | 2.45 | -4.5 (inactive) | -4.82 (inactive) | -2.09
4 | CC(C)[C@H]1NC(=O)[C@@]23C(=O)N[C@@H](Cc4ccccc4)C2[C@H](C)[C@@]2(C)O[C@H]2C3/C=C/C/C=C\CNC(=O)[C@H](C)NC1=O (stereo partly specified) | -0.438 | -0.131 (inactive) | 0.0406 (inactive) | 0.306 (inactive) | 0.289 (inactive) | -1.07 | -0.151 | -0.96 | 0.237 | 0.203 | -0.629 (inactive) | -0.381 | 3.36 (inactive) | 0.538 (inactive) | 0.386 (inactive) | 0.01 (inactive) | -0.221 | 0.813 (inactive) | -0.833 (inactive) | 0.137
5 | COc1cc2c(cc1OC)CN(C(=O)[C@H]1[C@@H]3C(=O)O[C@@H](c4ccccc4)[C@@H](c4ccccc4)N3[C@@H](c3ccccc3OCCO)[C@]13C(=O)Nc1ccc(C#CC4(O)CCCCCC4)cc13)CC2 | 1.01 | -3.68 (inactive) | -1.5 (inactive) | -0.231 (inactive) | 1.57 (inactive) | 0.899 | 0.0119 | 0.808 | 1.12 | 1.33 | 2.29 (inactive) | 0.0686 | 3.02 (inactive) | 2.11 (inactive) | 3.25 (inactive) | 1.89 (inactive) | 0.389 | 1.07 (inactive) | 1.65 (inactive) | 1.43
6 | C[N+](C)(C)CCCCNC(=O)[C@H]1C[C@H]2C(=O)NCC(=O)N2[C@H]1c1cccc(OCCO)c1 | 0.668 | 0.148 (inactive) | -0.722 (inactive) | 0.419 (inactive) | -0.153 (inactive) | 0.0924 | -0.0044 | 1.21 | 0.961 | 2.17 | -0.184 (inactive) | 0.223 | 2.81 (inactive) | -0.0646 (inactive) | -2.28 (inactive) | -0.0179 (inactive) | 0.0455 | -1.21 (inactive) | 0.0245 (inactive) | 0.259
7 | C#CCCCON=C1C[C@@H](O)[C@@H](O)[C@@H]2[C@@H]3C(=O)N(Cc4ccc5c(c4)OCO5)C(=O)[C@@H]3CC[C@@H]12 | -0.323 | -0.209 (inactive) | 1.86 (inactive) | -0.56 (inactive) | -0.157 (inactive) | 0.571 | -0.0245 | -0.345 | -0.151 | 0.9 | 0.741 (inactive) | 0.137 | – | – | – | – | -0.0259 | 0.192 (inactive) | 0.773 (inactive) | -0.019
8 | O=C1O[C@@H](c2ccccc2)[C@@H](c2ccccc2)N2[C@@H](c3ccc(OCCO)cc3)[C@]3(C(=O)Nc4ccc(C#CCCO)cc43)[C@@H](C(=O)N3CCN(c4ncccn4)CC3)[C@H]12 | 0.544 | -0.284 (inactive) | -0.132 (inactive) | 0.478 (inactive) | 0.0989 (inactive) | 0.509 | 0.0403 | 0.376 | 0.5 | 1.93 | 0.533 (inactive) | 0.242 | 3.54 (inactive) | 1.71 (inactive) | -1.56 (inactive) | 0.664 (inactive) | -0.436 | 2 (inactive) | 0.677 (inactive) | 0.589
9 | O=C1C[C@@](C(=O)NC2CC2)(c2ccc([N+](=O)[O-])cc2)[C@@H](c2ccc(CO)cc2I)N1CC12CC3CC(CC(C3)C1)C2 | 0.157 | -5.82 (inactive) | 0.87 (inactive) | 0.818 (inactive) | 1.25 (inactive) | 0.376 | -0.134 | -0.371 | 0.362 | 1.95 | -1.11 (inactive) | 0.0158 | 22.3 (active) | 6.32 (inactive) | 1 (inactive) | 1.99 (inactive) | -0.284 | 1.86 (inactive) | 0.129 (inactive) | 1.92
10 | N#Cc1ccc(NN2C(C(O)CCc3ccccc3)C=CC3C(=O)N(c4ccccc4)C(=O)C32)cc1 (stereo unspecified) | 0.135 | -0.843 (inactive) | -1.07 (inactive) | -0.905 (inactive) | -0.259 (inactive) | 0.79 | 0.194 | -0.0047 | 0.985 | -0.0548 | -0.487 (inactive) | 0.272 | 11.9 (active) | 1.44 (inactive) | 0.712 (inactive) | -0.864 (inactive) | 0.843 | -2.47 (inactive) | -3.59 (inactive) | -1.41
